Experiment [1] can be described thus: compounds binding Alexa647 anti-His antibody – biochemical, small-molecule microarray, 635 nm fluorescence, artefact control for SMM control protein annotation, primary screen (AID 1128).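 Further: score merges feature fluorescence with signal-to-noise for each printed compound spot.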 The conditions noted are these: higher = more signal.
Experiment [2] deals with Human papillomavirus type 1a E7 protein (residues 1-88). The experiment is described as follows: HPV1a E7 small-molecule binders, primary screen, biochemical, small-molecule microarray, residues 1-88, 635 nm (AID 1129). The conditions noted are these: small-molecule microarray binding, fluorescence 635 nm; higher = more signal.
Experiment [3] has as its target Focal adhesion kinase 1 (Homo sapiens) (UniProt Q05397). The experiment is described as follows: PTK2 protein binding on printed compound slides – biochemical, small-molecule microarray, 635/667 nm fluorescence, BSA, DTT, primary screen (AID 1130).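 Further: composite of spot emission at 667 nm and signal to noise over triplicate slides.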 The conditions noted are these: 635 nm fluorescence, higher = more signal.
Experiment [4] has as its system Fibrinogen (Alexa647-labelled). The experiment is described as follows: Alexa647-fibrinogen binding to printed small molecules – biochemical, small-molecule microarray, 635/667 nm fluorescence, artefact control for SMM control-protein annotation, profiling panel (AID 1131).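 Further: z-score merges 667 nm fluorescence with per-spot signal-to-noise over triplicate slides.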 The conditions noted are these: fibrinogen-A647 binding fluorescence, higher = more signal.
Experiment [5] concerns the target Follistatin (Homo sapiens) (UniProt P19883). Kind of experiment: FST protein binding to printed compounds – biochemical, small-molecule microarray, 635/667 nm fluorescence, primary screen (AID 1132). The conditions noted are these: 635 nm fluorescence, higher = more signal.
In experiment [6] the target is Fibroblast growth factor 2 (Homo sapiens) (UniProt P09038). Kind of experiment: basic fibroblast growth factor binding to printed compounds – biochemical, small-molecule microarray, 635/667 nm fluorescence, primary screen (AID 1133). The conditions noted are these: FGF2, fluorescence 635/667, higher = more signal.
Sequence of Fibroblast growth factor 2 (Homo sapiens) (P09038 whole entry, looked up): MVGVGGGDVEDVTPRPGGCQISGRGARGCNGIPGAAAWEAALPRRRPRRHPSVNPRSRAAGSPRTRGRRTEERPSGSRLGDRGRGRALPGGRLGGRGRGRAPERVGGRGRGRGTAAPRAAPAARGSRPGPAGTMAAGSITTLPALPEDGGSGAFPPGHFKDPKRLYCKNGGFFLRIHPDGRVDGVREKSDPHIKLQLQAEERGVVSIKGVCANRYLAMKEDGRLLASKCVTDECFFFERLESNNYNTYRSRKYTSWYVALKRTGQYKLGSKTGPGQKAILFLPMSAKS
Experiment [7] in a line: JC-1 mitochondrial potential readout, lung cancer cells – cell-based, A549, JC-1 fluorescence, basal, 24 h, 100 nL, profiling panel (AID 1138).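 Further: A549 lung adenocarcinoma cells under basal conditions with no added stimulus; test concentration not given here.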 The conditions noted are these: higher = more signal.
The test system of another experiment is Lefty1. The experiment is described as follows: Lefty1 protein binding to printed compounds – biochemical, small-molecule microarray, 635/667 nm fluorescence, primary screen (AID 1139). The conditions noted are these: fluorescence 635/667, higher = more signal.
In experiment [8] the test system is wheat germ agglutinin (Triticum aestivum), Alexa647-labelled. The experiment is described as follows: Alexa647-WGA lectin binding to printed small molecules – biochemical, small-molecule microarray, 635/667 nm fluorescence, artefact control for SMM control-protein annotation, profiling panel (AID 1140).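 Further: score merges 667 nm feature emission with signal to noise over triplicate slides.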 Conditions: WGA-A647 binding, 635 nm fluorescence, higher = more signal.

Experiment [9] deals with Luciferin 4-monooxygenase (Photinus pyralis) (UniProt P08659). The experiment is described as follows: inhibition of purified Photinus pyralis luciferase – biochemical, luminescence, purified enzyme, 2006 set, primary screen (AID 1141).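 Further: cell-free assay with purified firefly luciferase at 100 ng per well in PBS; test concentration not given here.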 The conditions noted are these: purified firefly luciferase, SteadyGlo luminescence, 30 min; higher = more signal, called active from +8 up or from −8 down.
Sequence of Luciferin 4-monooxygenase (Photinus pyralis) (P08659 whole entry, looked up): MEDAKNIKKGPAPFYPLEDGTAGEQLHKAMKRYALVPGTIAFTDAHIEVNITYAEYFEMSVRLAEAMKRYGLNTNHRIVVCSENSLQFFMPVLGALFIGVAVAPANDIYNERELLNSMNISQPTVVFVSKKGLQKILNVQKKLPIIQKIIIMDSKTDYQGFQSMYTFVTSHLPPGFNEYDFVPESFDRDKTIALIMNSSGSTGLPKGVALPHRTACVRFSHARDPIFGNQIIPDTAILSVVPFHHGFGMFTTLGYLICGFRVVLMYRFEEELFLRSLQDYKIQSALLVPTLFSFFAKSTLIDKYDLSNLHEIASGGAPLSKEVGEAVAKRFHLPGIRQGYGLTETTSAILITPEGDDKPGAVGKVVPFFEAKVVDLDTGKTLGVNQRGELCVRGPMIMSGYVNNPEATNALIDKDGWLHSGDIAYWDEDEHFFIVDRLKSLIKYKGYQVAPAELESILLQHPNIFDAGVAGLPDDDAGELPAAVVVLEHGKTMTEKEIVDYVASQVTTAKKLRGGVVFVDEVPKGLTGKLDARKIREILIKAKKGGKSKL

The test system of experiment [10] is Wnt5a (protein binding on small-molecule microarray). The experiment is described as follows: small molecules binding Wnt5a protein – biophysical, small-molecule microarray, 635/667 nm fluorescence, primary screen (AID 1142).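 Further: fluorescence read at 667 nm with signal to noise per printed feature.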 The conditions noted are these: 635 nm fluorescence, higher = more signal.
Experiment [11] in a line: ATP-based viability of Huh7 replicon cells – cell-based, CellTiter-Glo luminescence, basal, 48 h, cytotoxicity control for HCV replication inhibitor project, primary screen (AID 1143).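 Further: Huh7 hepatoma cells carrying a hepatitis C replication reporter with no stimulus; test concentration not given here.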 The conditions noted are these: higher = more signal, called active from +8 up or from −8 down. On the technique in general: A replicon is a self-replicating genome or part of one, used to study replication in cells.

Experiment [12] can be described thus: Pseudomonas biofilm growth suppression – PAO1 strain, BacTiter-Glo luminescence, LB-PBS, primary screen (AID 1144). Conditions: P. aeruginosa PAO1 biofilm, 12 h, higher = more signal.
The nature of experiment [13]: basal CRE-LacZ reporter activity in PC12 – cell-based, unstimulated, primary screen (AID 1145). Conditions: no forskolin, luminescence, 4.5 h, higher = more signal, called active from +8 up or from −8 down.
Experiment [14] is described as follows: forskolin-driven CRE-LacZ activity in PC12 – cell-based, CRE-LacZ reporter, forskolin-stimulated, primary screen (AID 1146).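 Further: PC12 cells with 6xCRE LacZ reporter stimulated by forskolin 10 µM; beta-galactosidase reporter signal reflecting CREB driven transcription.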 Conditions: luminescence, 4.5 h, higher = more signal, called active from +8 up or from −8 down.
Experiment [15] has as its target Streptavidin (Streptomyces avidinii) (UniProt P22629). Kind of experiment: compounds binding control protein streptavidin – biophysical, small-molecule microarray, 635/667 nm fluorescence, artefact control for SMM compound annotation, primary screen (AID 1147).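 Further: signal reflects streptavidin binding to arrayed compounds as a control protein.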 The conditions noted are these: higher = more signal.
Experiment [16] is described as follows: probe aInhba binding on compound microarray – biochemical, small-molecule microarray, 635/667 nm fluorescence, primary screen (AID 1148).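 Further: score merges 667nm spot fluorescence with signal-to-noise for antibody binding to printed compounds.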 Conditions: higher = more signal.
Experiment [17] addresses Torsin-1A (Homo sapiens) (UniProt O14656). Kind of experiment: TOR1A wild-type binding on microarray – cell lysate, small-molecule microarray, lysate, 635/667 nm, primary screen (AID 1149). Conditions: COS7 hTOR1A-WT lysate, 635 nm fluorescence, higher = more signal.
Experiment [18] shares this target. The experiment is described as follows: torsin A mutant lysate binding on microarrays – cell lysate, small-molecule microarray, COS7 lysate, 635/667 nm fluorescence, primary screen (AID 1150).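 Further: score pools 667 nm emission and signal to noise measuring lysate protein binding.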 The conditions noted are these: COS7 hTOR1A mutant lysate, 635 nm fluorescence, higher = more signal.
Experiment [19] concerns Sonic hedgehog protein (Shh). The experiment is described as follows: Sonic hedgehog microarray binding compounds – biochemical, small-molecule microarray, 635/667 nm fluorescence, primary screen (AID 1151).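 Further: Shh protein binding to compounds spotted on small-molecule microarray slides; score combines spot fluorescence intensity with signal-to-noise across triplicate slides.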 Conditions: 635 nm fluorescence, higher = more signal.

In PubChem BioAssay one finds composite z-score and z-score data, which are given here for five molecules.

The source made the active and inactive calls. Unless noted, how the calls were made is not given here.

Sequence of Streptavidin (Streptomyces avidinii) (P22629 whole entry, looked up): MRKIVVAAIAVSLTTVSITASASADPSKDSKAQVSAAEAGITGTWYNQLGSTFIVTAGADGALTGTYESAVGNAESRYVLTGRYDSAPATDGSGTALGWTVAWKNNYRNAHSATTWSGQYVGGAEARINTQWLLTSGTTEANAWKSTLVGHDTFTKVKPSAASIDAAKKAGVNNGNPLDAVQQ
Sequence of Torsin-1A (Homo sapiens) (O14656 whole entry, looked up): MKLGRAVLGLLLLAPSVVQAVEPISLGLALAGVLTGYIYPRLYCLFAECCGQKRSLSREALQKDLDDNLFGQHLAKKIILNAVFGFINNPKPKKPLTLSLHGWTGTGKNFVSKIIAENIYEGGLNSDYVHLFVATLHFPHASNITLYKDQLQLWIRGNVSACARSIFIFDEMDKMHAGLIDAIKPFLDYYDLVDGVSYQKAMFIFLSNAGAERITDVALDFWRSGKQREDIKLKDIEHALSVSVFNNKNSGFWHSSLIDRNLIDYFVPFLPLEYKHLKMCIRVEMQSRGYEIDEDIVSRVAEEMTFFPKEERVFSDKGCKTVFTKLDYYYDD
Sequence of Follistatin (Homo sapiens) (P19883 whole entry, looked up): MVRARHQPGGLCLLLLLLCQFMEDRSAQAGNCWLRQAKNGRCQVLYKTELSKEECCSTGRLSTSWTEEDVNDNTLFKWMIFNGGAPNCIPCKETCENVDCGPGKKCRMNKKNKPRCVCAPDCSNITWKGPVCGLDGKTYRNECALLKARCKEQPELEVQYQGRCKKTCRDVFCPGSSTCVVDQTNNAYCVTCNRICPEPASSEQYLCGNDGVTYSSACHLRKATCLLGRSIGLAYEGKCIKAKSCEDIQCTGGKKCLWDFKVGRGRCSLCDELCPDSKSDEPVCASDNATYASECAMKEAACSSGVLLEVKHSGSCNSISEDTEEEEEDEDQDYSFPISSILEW
Sequence of Focal adhesion kinase 1 (Homo sapiens) (Q05397 whole entry, looked up): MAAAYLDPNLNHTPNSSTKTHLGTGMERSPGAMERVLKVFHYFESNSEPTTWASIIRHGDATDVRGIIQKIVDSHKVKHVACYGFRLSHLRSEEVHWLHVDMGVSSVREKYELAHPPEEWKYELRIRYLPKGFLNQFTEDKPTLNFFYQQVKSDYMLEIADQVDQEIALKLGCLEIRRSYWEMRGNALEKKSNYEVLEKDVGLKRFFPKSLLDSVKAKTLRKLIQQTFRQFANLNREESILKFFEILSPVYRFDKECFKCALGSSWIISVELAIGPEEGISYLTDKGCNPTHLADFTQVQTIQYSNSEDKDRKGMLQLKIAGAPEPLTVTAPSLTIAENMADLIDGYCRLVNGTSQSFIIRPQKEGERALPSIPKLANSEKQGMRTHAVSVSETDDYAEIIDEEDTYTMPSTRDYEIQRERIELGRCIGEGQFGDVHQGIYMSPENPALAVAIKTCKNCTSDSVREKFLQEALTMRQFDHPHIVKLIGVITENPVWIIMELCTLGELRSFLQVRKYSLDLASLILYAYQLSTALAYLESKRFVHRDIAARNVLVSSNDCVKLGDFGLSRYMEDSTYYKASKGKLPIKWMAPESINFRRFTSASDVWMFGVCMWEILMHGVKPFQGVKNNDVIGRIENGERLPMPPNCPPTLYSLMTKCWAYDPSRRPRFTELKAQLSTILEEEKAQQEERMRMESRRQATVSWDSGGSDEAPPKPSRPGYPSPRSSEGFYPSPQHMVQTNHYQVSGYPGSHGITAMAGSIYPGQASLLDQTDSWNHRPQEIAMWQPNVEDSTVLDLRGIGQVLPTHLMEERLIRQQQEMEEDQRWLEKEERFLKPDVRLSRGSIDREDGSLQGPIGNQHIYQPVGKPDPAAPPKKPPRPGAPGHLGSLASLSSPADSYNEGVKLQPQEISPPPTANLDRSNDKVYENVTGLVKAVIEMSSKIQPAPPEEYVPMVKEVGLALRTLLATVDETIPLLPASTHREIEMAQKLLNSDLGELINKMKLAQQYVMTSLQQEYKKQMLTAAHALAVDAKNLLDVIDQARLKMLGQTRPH

For `CCCC[C@@H]1C[C@H]1[C@@H](NC(=O)c1ccccc1)c1ccccc1C(F)(F)F`, the composite z-score was 0.412 in experiment [1]; 1.22 in experiment [2]; 0.826 in experiment [3]; 1.03 in experiment [4]; 0.243 in [5]; -0.113 in experiment [6]. Also, the composite z-score with Lefty1 was -0.826; in [8], 1.17; in [10], 0.175; in [15] it was 1.84; in experiment [16], 0.319; in the experiment with Torsin-1A (Homo sapiens) [17], -0.113. For the same molecule, the composite z-score with Torsin-1A (Homo sapiens) [18] is 0.322; in experiment [19] it was -0.654. The z-score in experiment [7] is 0.294; in experiment [9], 1.31 (inactive); in experiment [11], 0.0018 (inactive); in experiment [12], -0.0632 (inactive); in experiment [13], 1.73 (inactive); in [14] it was 1.17 (inactive).

`CCOC(=O)C[C@H]1[C@H](OC(=O)c2cc3ccccc3oc2=O)[C@@H](NC(=O)C2CCCCC2)c2cc(OCCCO)ccc2N1C(=O)c1ccc2ccccc2n1`: the composite z-score is 0.0957 in [1]; 0.791 in experiment [2]; 2.65 in experiment [3]; 0.443 in [4]; 1.13 in experiment [5]; 0.324 in experiment [6]. The composite z-score with Lefty1 is 0.522; in experiment [8], 0.755; in experiment [10] it was 0.156; in experiment [15] it was 0.449; in experiment [16], -0.0719; with Torsin-1A (Homo sapiens) [17] it was 0.16. The figures for the composite z-score (in the experiment with Torsin-1A (Homo sapiens) [18]; in experiment [19]) were 0.11 and 0.526, respectively. Besides, the z-score was 0.539 in experiment [7]; 0.777 (inactive) in experiment [9]; -0.271 (inactive) in experiment [11]; -0.686 (inactive) in [12]; 6.62 (inactive) in [13]; 0.821 (inactive) in experiment [14].

Take `C=C(C(=O)CC[C@H](OC(=O)c1ccccc1-c1ccccc1C(=O)O)c1ccc(CO)o1)C(C)C`: the composite z-score stood at 2.61 in experiment [1]; 0.0323 in experiment [2]; 0.0321 in experiment [3]; 0.531 in experiment [4]; 1.27 in experiment [5]; 1.46 in [6]. The composite z-score is 1.04 in the experiment with Lefty1; 0.0123 in [8]; 0.416 in [10]; 0.194 in [15]; -0.0933 in [16]; 0.427 with Torsin-1A (Homo sapiens) [17]. The composite z-score in the experiment with Torsin-1A (Homo sapiens) [18] amounted to 0.669; in experiment [19], 1.71. The z-score in [7] is -0.528; in experiment [9], -1.75 (inactive); in [11], 0.559 (inactive); in [12], -1.11 (inactive); in [13], 0.406 (inactive); in experiment [14], 2.42 (inactive).

For the molecule `O=C/C=C/c1ccc(/C=C/c2ccccc2)cc1`, the composite z-score is 1.52 in experiment [1]; -0.483 in experiment [2]; -0.313 in experiment [3]; -1.86 in experiment [4]; 0.828 in experiment [5]; 0.168 in [6]. Besides, the composite z-score with Lefty1 is -0.134; in experiment [8], 0.633; in experiment [10], -0.378; in experiment [15], -0.0122; in experiment [16], -0.128; with Torsin-1A (Homo sapiens) [17], -0.373. Also, the composite z-score in the experiment with Torsin-1A (Homo sapiens) [18] is -0.479; in experiment [19], 0.609. The z-score in experiment [7] was 1.39; in experiment [9] it was -3.83 (inactive); in experiment [11], -2.23 (inactive); in [12], -0.0603 (inactive); in [13], -0.141 (inactive); in [14], -0.795 (inactive).

Consider `C=CCC(OC(C)=O)[C@@H]1[C@@H](N(Cc2ccc(-c3ccccc3)cc2)C(=O)c2ccc(-c3ccccc3)cc2)c2cc(OCCCO)ccc2N1C(=O)Cc1ccc(OC)cc1` (stereo not given in full), for which the composite z-score in experiment [1] was -0.347; in experiment [2], 0.328; in experiment [3] it was 0.602; in experiment [4], 0.466; in [5] it was 0.856; in experiment [6], 0.0338. Besides, the composite z-score in the experiment on Lefty1 is 0.0287; in experiment [8], 0.192; in experiment [10], 0.0459; in experiment [15], 0.573; in experiment [16], -0.0774; in the experiment with Torsin-1A (Homo sapiens) [17] it was -0.096. Besides, the composite z-score with Torsin-1A (Homo sapiens) [18] was -0.37; in experiment [19], 0.346. Also, the z-score is 0.764 in experiment [7]; -0.115 (inactive) in experiment [9]; -0.178 (inactive) in experiment [11]; 0.318 (inactive) in experiment [12]; -0.0247 (inactive) in [13]; 0.522 (inactive) in experiment [14].
